The entries come from a sample that favours hits as a whole.
Algae TAG accum – inducers of triacylglycerol accumulation in Chlamydomonas reinhardtii algae. Chlamydomonas reinhardtii TAG, Nile Red fluorescence, 72 h. hit rate 0.84% among 44,000. AID 1159537. calls only at 10 µM (by protocol); call rule not given here;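 further: hits raise Nile Red signal meaning more stored TAG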
Of the large screens only hits and unclear results are named; the others gave an inactive call.

COc1cc(OC)c(OC)cc1CN1CCC(N2CCN(c3ccccc3OC)CC2)CC1	none
COc1cc(C)ccc1NC(=O)CCc1ccccc1	none
O=C(c1ccc2c(c1)OCO2)N1CCN(Cc2ccccc2)CC1	none
Fc1ccccc1OCCN1CCOCC1	none
COc1ccc(C(=O)Nc2ccc(C(C)C)cc2)cc1[N+](=O)[O-]	none
O=S(=O)(Nc1ccc(Br)cc1)c1ccc(Cl)cc1	none
Cc1cc(C)c(NC(=O)C(=O)NCCO)c(C)c1	none
c1ccc(C2CCC(N3CCN(Cc4ccncc4)CC3)CC2)cc1 (stereo not given)	Algae TAG accum active
Brc1ccc2nc(SCc3nc4ccccc4[nH]3)[nH]c2c1	none
COc1ccc(NC(=O)c2ccccc2NC(=O)CCC(=O)O)c(OC)c1	none
COCCCN1C(=O)C(O)=C(C(=O)c2ccc(C)o2)C1c1ccc(Br)cc1 (stereo not given)	none
CCc1cc(-c2[nH]ncc2-c2cnn(-c3ccccc3)c2)c(O)cc1O	none
CCOc1ccccc1NC(=O)Nc1ccccc1	none
COc1ccccc1NC(=O)N1CCN(c2ccccn2)CC1	Algae TAG accum active
CC(=O)Nc1ccc(-c2cnc(-c3ccc(NC(C)=O)cc3)nc2)cc1	none
Cc1ccccc1OCCOCCN1CCN(C)CC1	none
O=C(Nc1ccc(NS(=O)(=O)c2ccccc2)cc1)c1ccccc1	none
COc1cc(/C=C(\C#N)c2nc3ccc(C)cc3[nH]2)cc(Br)c1OCC#N	none
c1ccc2c(c1)CCN(Cc1ccc3c(c1)OCO3)C2	Algae TAG accum active
Cc1ccc(CN2CCCC(CO)C2)cc1 (stereo not given)	Algae TAG accum active
Cc1ccc(S(=O)(=O)c2cc3c(=O)n4cc(C)ccc4nc3n(Cc3ccccc3)c2=N)cc1	none
Cc1ccc(NC(=O)c2ccc(Cl)cc2)c(C)c1	none
CC(C)(Oc1ccc(Cl)cc1)C(=O)N1CCN(c2ccccn2)CC1	none
O=C(NCC1CCCO1)c1cc(-c2ccc3c(c2)OCO3)nc2ccccc12 (stereo not given)	Algae TAG accum active
O=C(NCCOc1cccc(Cl)c1Cl)c1cncc(Br)c1	none
CN1CCC(N(C)Cc2cc(Cl)ccc2O)CC1	Algae TAG accum active
NC(=O)c1cc(-c2ccccc2)sc1NC(=O)c1ccc(OC(F)F)cc1	Algae TAG accum active
Cc1cc(Cl)ccc1OCCN1CCNCC1	none
C1CCN(C2CCN(C3C4CC5CC(C4)CC3C5)CC2)CC1 (stereo not given)	none
Cc1ccccc1NC(=O)Cc1ccc(F)cc1	none
O=[N+]([O-])c1ccc(CN2CCc3ccccc3C2)cc1	Algae TAG accum active
O=Cc1ccc2ccc3ccc(C=O)nc3c2n1	none
c1cc2c(cc1CN1CCOCC1)OCO2	none
CCOc1ccc(C(=O)Nc2ccc(C)cn2)cc1	none
CCCC(O)=C1C(=O)CC(C)(C)CC1=Nc1ccccc1C	none
Cc1ccc(C(=O)Nc2ccc(I)cc2C)cc1C	none
Cc1ccc(NCCC(=O)c2ccc(C)o2)cc1	none
Cc1cccc(-c2cc(NC(=O)c3ccc([N+](=O)[O-])cc3)n[nH]2)c1	Algae TAG accum active
C=CCSc1nc2ccc(OC)cc2[nH]1	none
Cc1ccc(C(C)C)c(OCC(=O)Nc2ccccc2C)c1	none
O=Cc1c(Sc2ccc(Cl)cc2)nc2ccccn2c1=O	none
COc1ccc(N2CCN(C(=O)C3COc4ccccc4O3)CC2)cc1 (stereo not given)	none
O=C(CSCc1ccc([N+](=O)[O-])cc1)NCC1CCCO1 (stereo not given)	none
OC(COc1ccccc1Br)CN1CCCCC1 (stereo not given)	Algae TAG accum active
COc1ccccc1N1CCN(C2CCN(Cc3cccc(C)c3)CC2)CC1	Algae TAG accum active
Cc1cc(=O)[nH]c(N2CCOCC2)n1	none
COc1ccc(CN2CCN(C/C=C/c3ccccc3)CC2)cc1	Algae TAG accum active
COc1cc(CN(C2=NS(=O)(=O)c3ccccc32)c2ccc(C)cc2)ccc1O	none
Brc1cccc(OCCCCN2CCCC2)c1	none
Cc1ccc(OCC(O)CN2CCCCC2)c(C)c1 (stereo not given)	none
C=CCc1cccc(C)c1OCCCN1CCCC1	none
CCC1CCCCN1C(=O)c1ccc(Cl)cc1[N+](=O)[O-] (stereo not given)	Algae TAG accum active
COc1ccc(CNC(=O)C(=O)Nc2ccc([N+](=O)[O-])cc2)cc1	none
O=C(Cc1ccccc1)Nc1cc(NC(=O)c2cccs2)ccc1Cl	none
CC(=O)N(C1=C(N(C)C)C(=O)c2ccccc2C1=O)c1ccc(F)c(F)c1	none
Clc1ccc(Cl)c(OCCCCN2CCNCC2)c1	Algae TAG accum active
Nc1n[nH]c(S(=O)(=O)Cc2ccc([N+](=O)[O-])cc2)n1	none
NC(=O)C12CC3CC(C1)CC(n1cnc([N+](=O)[O-])n1)(C3)C2	none
COc1cc(CNC2CCC(C)C2)cc(OC)c1 (stereo not given)	none
COc1ccc(CNC2CCCCC2C)cc1 (stereo not given)	none
COc1cc(C)c(CN2CCC(N3CCCCC3)CC2)cc1C	none
COCCNC(=O)c1ccc(OC)c([N+](=O)[O-])c1	none
O=C(Nc1ccc2nn(-c3ccccc3)nc2c1)c1cccc([N+](=O)[O-])c1	none
O=C(NCc1ccccc1)c1cccc(Br)c1	none
COc1cccc(CN2CCCN(C)CC2)c1	none
O=C(CCc1ccccc1)NCc1ccccc1Cl	none
COCC(=O)Nc1ccc(OC)cc1OC	none
Nn1c(SCC(=O)Nc2ccccc2F)nnc1-c1ccc(Cl)cc1Cl	none
CC(C)C(=O)Nc1cccc(NC(=O)c2ccccc2[N+](=O)[O-])c1	none
CC(C)C(NS(=O)(=O)c1cccs1)C(C)C	Algae TAG accum active
CC(C)c1ccc(C(=O)Nc2ccccc2C(N)=O)cc1	none
CC1CN(c2ccc([N+](=O)[O-])cc2Cl)CCN1S(=O)(=O)c1ccccc1 (stereo not given)	none
CCC(C)c1ccccc1OCCNC(C)C (stereo not given)	none
O=C(Nc1ccc(S(=O)(=O)N2CCCC2)cc1)c1ccc(Cl)cc1Cl	Algae TAG accum active
Clc1ccc(CN2CCCCCCC2)cc1	none
COc1ccc(S(=O)(=O)N(CC(=O)N2CCCC2)c2cc(C)cc(C)c2)cc1OC	none
O=C(NC1CCCCC1)N1CCN(c2ccccc2F)CC1	none
CCSc1ccc(C(=O)Nc2ccc(Cc3ccncc3)cc2)cc1[N+](=O)[O-]	Algae TAG accum active
CCOc1cc(CN2CCN(c3ccccc3OC)CC2)ccc1OC	none
CN(CCc1ccccn1)C(=O)c1ccc(F)cc1	none
Cc1ccc(OCCCCN2CCCCC2)c(C)c1	Algae TAG accum active
O=C(Nc1ccc(S(=O)(=O)N2CCCCC2)cc1)c1cccc([N+](=O)[O-])c1	none
Cc1ccc(C(C)(C)C)c(OCCCCN2CCN(C)CC2)c1	none
COc1cccc(OC)c1C(=O)Nc1ccc([N+](=O)[O-])cc1	none
COc1cc(C(=O)Nc2ccc3oc(-c4ccc(F)cc4Cl)nc3c2)cc(OC)c1OC	none
C(=C\c1ccccc1)/CN1CCN(C2C3CC4CC(C3)CC2C4)CC1 (stereo not given)	Algae TAG accum active
O=C(Nc1ccc(S(=O)(=O)N2CCCC2)cc1)c1ccccc1I	none
Cc1ccc(C(=O)Nc2sc3c(c2C(N)=O)CCC(C)C3)o1 (stereo not given)	none
